Source: ChEMBL document CHEMBL2218924, “A broad activity screen in support of a chemogenomic map for kinase signalling research and drug discovery” (Biochem J, 2013)

Legend:
[1] = biological target: Tyrosine-protein kinase Lck (Homo sapiens) (UniProt P06239); settings: at 10 µM
[2] = biological target: Tyrosine-protein kinase Lck (Homo sapiens) (UniProt P06239); settings: at 1 µM
[3] = biological target: Tyrosine-protein kinase Lck (Homo sapiens) (UniProt P06239); settings: at 10 µM; remark: listed apart in the source
[4] = biological target: Tyrosine-protein kinase Lyn (Homo sapiens) (UniProt P07948); settings: at 1 µM
Tyrosine-protein kinase Lyn (Homo sapiens), sequence (P07948 2-512 limits assumed): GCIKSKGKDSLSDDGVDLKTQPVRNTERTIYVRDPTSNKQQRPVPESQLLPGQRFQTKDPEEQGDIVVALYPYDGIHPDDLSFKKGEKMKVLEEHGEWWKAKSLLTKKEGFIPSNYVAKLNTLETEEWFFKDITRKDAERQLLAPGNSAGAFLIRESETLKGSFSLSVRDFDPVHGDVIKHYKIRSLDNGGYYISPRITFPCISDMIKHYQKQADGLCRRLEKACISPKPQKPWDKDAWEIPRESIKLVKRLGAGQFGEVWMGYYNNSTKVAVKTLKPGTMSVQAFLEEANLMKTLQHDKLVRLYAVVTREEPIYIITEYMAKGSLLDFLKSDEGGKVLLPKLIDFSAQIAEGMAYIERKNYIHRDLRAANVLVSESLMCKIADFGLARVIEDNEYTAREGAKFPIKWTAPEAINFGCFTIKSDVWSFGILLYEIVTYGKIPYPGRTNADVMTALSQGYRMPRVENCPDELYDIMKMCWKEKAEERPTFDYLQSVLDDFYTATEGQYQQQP

[5] = biological target: Tyrosine-protein kinase Lyn (Homo sapiens) (UniProt P07948); settings: at 10 µM
[6] = biological target: Mitogen-activated protein kinase 3 (Homo sapiens) (UniProt P27361); settings: at 10 µM
Mitogen-activated protein kinase 3 (Homo sapiens), sequence (P27361 whole entry): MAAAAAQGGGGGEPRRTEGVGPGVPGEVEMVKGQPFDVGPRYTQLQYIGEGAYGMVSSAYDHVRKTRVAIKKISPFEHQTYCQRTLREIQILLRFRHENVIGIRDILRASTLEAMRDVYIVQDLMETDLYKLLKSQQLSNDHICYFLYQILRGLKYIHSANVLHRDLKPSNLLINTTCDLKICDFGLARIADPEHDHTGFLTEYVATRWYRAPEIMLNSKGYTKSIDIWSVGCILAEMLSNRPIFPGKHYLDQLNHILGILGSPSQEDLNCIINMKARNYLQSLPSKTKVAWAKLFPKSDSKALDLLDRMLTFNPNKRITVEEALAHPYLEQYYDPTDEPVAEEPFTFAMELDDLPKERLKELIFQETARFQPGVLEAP

[7] = biological target: Mitogen-activated protein kinase 1 (Homo sapiens) (UniProt P28482); settings: at 1 µM
Mitogen-activated protein kinase 1 (Homo sapiens), sequence (P28482 whole entry): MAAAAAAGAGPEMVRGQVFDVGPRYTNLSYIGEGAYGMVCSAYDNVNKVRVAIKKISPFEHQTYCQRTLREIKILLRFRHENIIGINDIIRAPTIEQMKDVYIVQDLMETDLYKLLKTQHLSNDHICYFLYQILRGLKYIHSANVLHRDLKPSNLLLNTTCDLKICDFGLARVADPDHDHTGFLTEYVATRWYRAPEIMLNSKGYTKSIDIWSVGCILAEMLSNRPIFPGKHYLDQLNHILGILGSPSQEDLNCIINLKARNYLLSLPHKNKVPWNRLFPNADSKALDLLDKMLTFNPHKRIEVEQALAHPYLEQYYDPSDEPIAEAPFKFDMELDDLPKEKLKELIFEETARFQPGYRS

[8] = biological target: Mitogen-activated protein kinase 1 (Homo sapiens) (UniProt P28482); settings: at 10 µM
[9] = biological target: MAP kinase-activated protein kinase 2 (Homo sapiens) (UniProt P49137); settings: at 1 µM
[10] = biological target: MAP kinase-activated protein kinase 2 (Homo sapiens) (UniProt P49137); settings: at 10 µM
[11] = biological target: MAP kinase-activated protein kinase 3 (Homo sapiens) (UniProt Q16644); settings: at 10 µM
MAP kinase-activated protein kinase 3 (Homo sapiens), sequence (Q16644 whole entry, looked up): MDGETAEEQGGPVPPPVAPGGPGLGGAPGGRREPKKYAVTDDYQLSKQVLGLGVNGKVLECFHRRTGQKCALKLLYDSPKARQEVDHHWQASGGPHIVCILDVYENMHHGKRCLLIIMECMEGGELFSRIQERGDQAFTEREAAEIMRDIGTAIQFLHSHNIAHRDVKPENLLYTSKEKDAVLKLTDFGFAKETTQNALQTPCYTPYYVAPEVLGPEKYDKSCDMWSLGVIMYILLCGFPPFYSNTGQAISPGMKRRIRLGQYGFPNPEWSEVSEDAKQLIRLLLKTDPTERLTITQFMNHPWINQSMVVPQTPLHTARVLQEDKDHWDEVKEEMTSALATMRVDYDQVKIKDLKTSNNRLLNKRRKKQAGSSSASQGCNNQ

[12] = biological target: Serine/threonine-protein kinase MARK1 (Homo sapiens) (UniProt Q9P0L2); settings: at 10 µM
Serine/threonine-protein kinase MARK1 (Homo sapiens), sequence (Q9P0L2 whole entry, looked up): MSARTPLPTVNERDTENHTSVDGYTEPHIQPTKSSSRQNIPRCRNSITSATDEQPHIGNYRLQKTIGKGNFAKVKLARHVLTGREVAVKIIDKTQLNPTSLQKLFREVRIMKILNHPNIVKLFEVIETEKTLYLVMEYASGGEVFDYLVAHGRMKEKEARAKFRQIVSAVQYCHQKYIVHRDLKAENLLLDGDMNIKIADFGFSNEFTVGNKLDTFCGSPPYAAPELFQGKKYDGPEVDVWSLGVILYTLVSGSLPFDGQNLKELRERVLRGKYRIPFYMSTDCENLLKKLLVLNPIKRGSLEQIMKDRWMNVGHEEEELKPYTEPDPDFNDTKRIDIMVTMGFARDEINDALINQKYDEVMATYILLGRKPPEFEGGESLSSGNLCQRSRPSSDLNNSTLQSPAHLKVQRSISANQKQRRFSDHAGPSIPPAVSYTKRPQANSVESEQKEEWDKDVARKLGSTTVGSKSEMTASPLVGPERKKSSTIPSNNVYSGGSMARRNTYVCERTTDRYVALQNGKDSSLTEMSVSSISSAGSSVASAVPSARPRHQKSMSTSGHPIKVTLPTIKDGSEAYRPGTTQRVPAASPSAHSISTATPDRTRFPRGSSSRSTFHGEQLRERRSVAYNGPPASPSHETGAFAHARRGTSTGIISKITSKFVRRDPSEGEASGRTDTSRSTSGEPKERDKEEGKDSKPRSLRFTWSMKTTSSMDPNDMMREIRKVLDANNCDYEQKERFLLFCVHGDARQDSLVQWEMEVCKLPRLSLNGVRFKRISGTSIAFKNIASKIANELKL

[13] = biological target: Dual specificity mitogen-activated protein kinase kinase 1 (Homo sapiens) (UniProt Q02750); settings: at 1 µM
Dual specificity mitogen-activated protein kinase kinase 1 (Homo sapiens), sequence (Q02750 whole entry): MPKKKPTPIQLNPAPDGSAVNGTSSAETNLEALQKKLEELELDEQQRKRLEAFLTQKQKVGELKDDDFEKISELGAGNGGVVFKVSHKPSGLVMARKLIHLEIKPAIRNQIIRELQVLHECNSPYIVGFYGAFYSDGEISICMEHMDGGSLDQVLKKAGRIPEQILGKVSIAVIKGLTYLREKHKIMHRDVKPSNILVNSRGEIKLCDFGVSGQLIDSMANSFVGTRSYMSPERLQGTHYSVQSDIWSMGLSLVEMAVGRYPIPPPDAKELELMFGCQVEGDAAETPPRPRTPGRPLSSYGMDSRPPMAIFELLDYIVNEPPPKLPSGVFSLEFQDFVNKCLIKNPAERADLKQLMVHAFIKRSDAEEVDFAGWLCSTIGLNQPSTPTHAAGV

[14] = biological target: Dual specificity mitogen-activated protein kinase kinase 1 (Homo sapiens) (UniProt Q02750); settings: at 10 µM
[15] = biological target: Maternal embryonic leucine zipper kinase (Homo sapiens) (UniProt Q14680); settings: at 1 µM
Maternal embryonic leucine zipper kinase (Homo sapiens), sequence (Q14680 whole entry, looked up): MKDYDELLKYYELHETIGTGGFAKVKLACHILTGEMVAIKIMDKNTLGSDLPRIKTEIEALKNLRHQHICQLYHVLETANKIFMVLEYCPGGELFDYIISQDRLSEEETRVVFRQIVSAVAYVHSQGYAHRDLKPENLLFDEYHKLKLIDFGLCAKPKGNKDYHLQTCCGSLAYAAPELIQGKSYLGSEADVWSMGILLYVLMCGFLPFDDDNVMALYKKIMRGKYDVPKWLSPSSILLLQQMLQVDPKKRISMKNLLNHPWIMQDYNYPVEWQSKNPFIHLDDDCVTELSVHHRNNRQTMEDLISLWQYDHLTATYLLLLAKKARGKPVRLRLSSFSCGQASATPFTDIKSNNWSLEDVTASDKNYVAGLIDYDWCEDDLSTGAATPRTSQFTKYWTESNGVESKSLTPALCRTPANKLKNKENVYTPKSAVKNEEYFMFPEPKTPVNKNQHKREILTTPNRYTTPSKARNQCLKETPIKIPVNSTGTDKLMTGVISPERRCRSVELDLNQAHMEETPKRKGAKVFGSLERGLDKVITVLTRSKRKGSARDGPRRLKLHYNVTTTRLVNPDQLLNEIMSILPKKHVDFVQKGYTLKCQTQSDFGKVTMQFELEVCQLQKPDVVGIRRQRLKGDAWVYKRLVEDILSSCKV

[16] = biological target: Maternal embryonic leucine zipper kinase (Homo sapiens) (UniProt Q14680); settings: at 10 µM
[17] = biological target: Misshapen-like kinase 1 (Homo sapiens) (UniProt Q8N4C8); settings: at 10 µM
Misshapen-like kinase 1 (Homo sapiens), sequence (Q8N4C8 whole entry, looked up): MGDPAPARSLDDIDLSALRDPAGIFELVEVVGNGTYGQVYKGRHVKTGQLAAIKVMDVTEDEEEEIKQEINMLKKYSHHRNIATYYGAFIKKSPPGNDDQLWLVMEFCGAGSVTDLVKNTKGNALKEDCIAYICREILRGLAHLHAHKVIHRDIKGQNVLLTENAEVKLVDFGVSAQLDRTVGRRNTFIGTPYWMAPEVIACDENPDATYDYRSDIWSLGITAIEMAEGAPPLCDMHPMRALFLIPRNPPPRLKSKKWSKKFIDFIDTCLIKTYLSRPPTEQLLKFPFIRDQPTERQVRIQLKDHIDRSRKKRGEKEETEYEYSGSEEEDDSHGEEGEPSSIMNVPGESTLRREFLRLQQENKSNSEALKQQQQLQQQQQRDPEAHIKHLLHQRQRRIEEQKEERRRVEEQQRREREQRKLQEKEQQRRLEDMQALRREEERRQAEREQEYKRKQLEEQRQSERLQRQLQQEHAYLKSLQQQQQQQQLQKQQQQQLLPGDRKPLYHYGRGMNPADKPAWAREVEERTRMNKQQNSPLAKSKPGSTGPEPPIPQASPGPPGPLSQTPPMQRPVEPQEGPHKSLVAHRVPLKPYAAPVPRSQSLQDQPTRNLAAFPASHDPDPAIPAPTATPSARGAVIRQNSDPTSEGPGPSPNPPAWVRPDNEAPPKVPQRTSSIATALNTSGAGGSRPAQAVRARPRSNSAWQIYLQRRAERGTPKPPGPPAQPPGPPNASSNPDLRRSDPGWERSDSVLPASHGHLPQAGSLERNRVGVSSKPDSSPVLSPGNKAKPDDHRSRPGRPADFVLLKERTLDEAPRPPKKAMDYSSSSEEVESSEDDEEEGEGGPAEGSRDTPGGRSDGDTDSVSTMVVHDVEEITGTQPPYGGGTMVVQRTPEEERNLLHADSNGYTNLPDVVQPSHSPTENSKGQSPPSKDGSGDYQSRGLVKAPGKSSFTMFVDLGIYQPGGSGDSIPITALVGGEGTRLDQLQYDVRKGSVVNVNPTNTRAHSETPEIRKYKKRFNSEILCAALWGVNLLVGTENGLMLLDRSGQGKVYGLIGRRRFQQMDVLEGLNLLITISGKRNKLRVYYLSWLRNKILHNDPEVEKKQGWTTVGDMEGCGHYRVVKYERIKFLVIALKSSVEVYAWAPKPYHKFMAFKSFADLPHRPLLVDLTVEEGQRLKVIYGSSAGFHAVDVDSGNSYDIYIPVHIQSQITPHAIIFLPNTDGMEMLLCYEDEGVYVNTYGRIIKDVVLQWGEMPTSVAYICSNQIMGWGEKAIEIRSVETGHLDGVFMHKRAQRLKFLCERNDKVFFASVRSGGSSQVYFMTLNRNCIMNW

[18] = biological target: Mitogen-activated protein kinase 3 (Homo sapiens) (UniProt P27361); settings: at 1 µM
[19] = biological target: Serine/threonine-protein kinase MARK1 (Homo sapiens) (UniProt Q9P0L2); settings: at 1 µM
[20] = biological target: Misshapen-like kinase 1 (Homo sapiens) (UniProt Q8N4C8); settings: at 1 µM

SMILES	residual activity [1] [%]	residual activity [2] [%]	residual activity [3] [%]	residual activity [4] [%]	residual activity [5] [%]	residual activity [6] [%]	residual activity [7] [%]	residual activity [8] [%]	residual activity [9] [%]	residual activity [10] [%]	residual activity [11] [%]	residual activity [12] [%]	residual activity [13] [%]	residual activity [14] [%]	residual activity [15] [%]	residual activity [16] [%]	residual activity [17] [%]	residual activity [18] [%]	residual activity [19] [%]	residual activity [20] [%]
COc1cc2ncnc(Nc3cccc(Cl)c3)c2cc1OC	12	49	15	10	1	65	101	80	108	105	65	83	114	71	89	59	76			
O=c1cc(N2CCNCC2)oc2c(-c3ccccc3)cccc12	85	92	88		71	87	101		94	85	89	89	99	89	80	78	99	86	82	104
O=C(CCCc1ccc(-c2ccccc2F)cc1)Nc1ccc(O)cc1	58	99	88	97	85	88	106	92	95	76		94	103	111	100	77	102	100	102	111
O=C(c1ccccc1)c1ccc(N2CCOCC2)cc1O	94	96	78	85	72	89			73	89	93	83	80	90	85	65	60	90	93	85
COc1ccc(CNC(=O)Nc2ncc([N+](=O)[O-])s2)cc1	37	6	9				120	101				76								
O=C(c1cc2cc(O)ccc2[nH]1)c1cc2cc(O)ccc2[nH]1	2	22	7	6	-1	64			64	51		5	80	26	27	3	4	82	40	21
CCCCc1c(-c2ccc(OC)cc2)[nH]c2nccnc12	63	63	82	37	11		117	105	89	109	109	76	140	112	74	75			78	104
c1ccc(-c2cnc(Nc3ccc(OCCN4CCCC4)cc3)s2)cc1	19	36	5	29	4						104		113		64	20	12			61
O=C1Nc2ccccc2/C1=C\c1c(Cl)[nH]c2ccccc12	48		55		62		121				85	74			77	30				
CC(C)c1nn(-c2c(Cl)cccc2Cl)c2nc(Cc3ccc(OCCO)cc3)[nH]c(=O)c12	85		88	81	36	73		89	80	89	91	47	82		65	67	93	94	80	97
O=C(NC(NC(=S)Nc1ccc(F)c([N+](=O)[O-])c1)C(Cl)(Cl)Cl)C(c1ccccc1)c1ccccc1 (stereo unspecified)	55	86	74	89	66	82			90	78		80			76	76		82	96	
CCN(CC)CCNC(=O)c1c(C)[nH]c(/C=C2\C(=O)Nc3ccc(Cl)cc32)c1C	2	6	-1	2	3	115						3	21	8	8	3	2		14	9
O=C1Nc2ccc(Cl)cc2/C1=C/c1cc(Cl)c(O)c(Cl)c1	53	74	51	81	23	70			67	71	61	35	99	49	60	46	35	76	69	35
Nc1nc(Nc2ccc(S(N)(=O)=O)cc2)nn1C(=O)c1c(F)cccc1F	29	66	18	40	11								73	64			80	102		107
O=C1NC(=O)c2c1c1c3ccccc3[nH]c1n1cncc21	49	72	47	57	19	90		98	79	89	82	21	59	67	27	10	45	86	25	77
COc1cc2nccc(Oc3ccc(NC(=S)NC(=O)c4ccccc4C)cc3)c2cc1OC	-1	0	0	0	0	82	93	87	73	66	56	75	86	68	98	84	69	83	81	77
O=C(O)/C=C/c1cc(Br)c(Br)c(Br)c1Br	95		80	70	63	104			93	79	82	82	106	65	82	80	87	106	104	105

SMILES	residual activity [1] [%]	residual activity [2] [%]	residual activity [3] [%]	residual activity [4] [%]	residual activity [5] [%]	residual activity [6] [%]	residual activity [7] [%]	residual activity [8] [%]	residual activity [9] [%]	residual activity [10] [%]	residual activity [11] [%]	residual activity [12] [%]	residual activity [13] [%]	residual activity [14] [%]	residual activity [15] [%]	residual activity [16] [%]	residual activity [17] [%]	residual activity [18] [%]	residual activity [19] [%]	residual activity [20] [%]
O=C1C(Cl)=C(N2C(=O)CCC2=O)C(=O)c2ccccc21	99		93	87	84	91			69	87	100	81		67		70		102	82	
CC(C)N(CCC(=O)c1ccc2ccccc2c1)Cc1ccccc1	77					76						75			75	87		85	73	
COc1cc2nccc(Oc3ccc(NC(=O)Nc4cc(C)on4)c(Cl)c3)c2cc1OC	1	-2	1	-1	2		103	104			67		62	20		80	21		99	71
CSc1nc(-c2ccc(F)cc2)c(-c2ccnc(NC(C)c3ccccc3)c2)[nH]1 (stereo unspecified)	62		37	52	29				79	98		76			88	61	59		94	
COc1ccc2c(c1)c(C1=C(c3c[nH]c4ccccc34)C(=O)NC1=O)cn2CCCN(C)C	25	65	27	63	13	82	114				135	53	102	75	54	26	61	104	75	
Nc1ncnc2[nH]nc(Nc3ccc(F)cc3)c12	14	31	19	19	3	43	101	67	75	95	112	69	60	23		51	48	90		
CC(C)(C)n1nc(Cc2cccc3ccccc23)c2c(N)ncnc21	6	44	12	10	1	51	81	41			90	80	94	63	72	30	26	78	91	86
O=c1cc(N2CCOCC2)oc2c1ccc1ccccc12	101	89	88	103	90	80	103	106	100	87	109	89		92	92	91	110	101	93	102
O=C1NC(=O)C(c2c[nH]c3ccccc23)=C1c1c[nH]c2ccccc12	37		41	82	32	61			98	79		37	34	7	80	27	41		81	
NCCNc1ncc(C(N)=O)c(Nc2cccc(C(F)(F)F)c2)n1	37	82	29	27	3	40		43		49	72	30	73	25				72	72	
Nc1ncnc2c1c(-c1ccc(Oc3ccccc3)cc1)cn2C1CCCC1	-1	-3	2	0	1	66	106	93	82	77	84	54	48	24	72	31	82	76	74	93
O=C1NC(=O)C(c2cn(CCCn3ccnc3)c3ccccc23)=C1Nc1ccccc1	65		66		39	70	104	110	100			51	104	39			47		77	
CCCCc1c(-c2ccc(O)cc2)[nH]c2nccnc12	50	63	59			73			98			38			76	72	86	96	74	97
COc1ccc(-c2cnc3c(-c4ccsc4)cnn3c2)cc1	123	93	91	98	95	91			91			95			80	87	76	84	91	89
CCCC(=O)Oc1ccc2[nH]c(C(=O)c3cc4ccccc4[nH]3)cc2c1	73	80	76	61	31	80	100	104	75	87	94	84	93	100	88	87	82	77	80	82
COc1ccc(COc2ccc(Cc3cnc(N)nc3N)cc2OC)cc1	77																			
